Screening results from PubChem BioAssay.
LGR2 inh = inhibitors of bursicon-induced LGR2 CRE-luciferase signal, primary screen, cell-based, HEK293, CRE-luciferase reporter, bursicon stimulation | inhibition, % at 9.99 µM | 380,000 tested, 0.35% active | AID 720647, 2013 | bursicon-stimulated, 4 h | Drosophila bursicon receptor LGR2 (rickets);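 active = drop in luminescence signal, shown as inhibition above about 50% in the replicate tests, limit read from the data, passing the limit was not always enough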;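 also: agonist challenge used bursicon conditioned medium at about half maximal strength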
EBV LMP1 NFkB = EBV LMP1-driven NF-kappaB luciferase reporter inhibitors, primary screen, cell-based, luminescence, single point | LMP1-induced NF-kappaB luciferase reporter cells | inhibition, % at 12.5 µM | 350,000 tested, 0.69% active | AID 504558, 2011; in the data active = inhibition above about 41%;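 also: 0% = neutral control wells and 100% = reference inhibitor control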
TROY NFkB inh = inhibitors of TROY-driven NF-kB signaling, primary screen, Q293 LMP1-TROYcd cells, NF-kB luciferase, uHTS; inhibition, % at 10 µM; 360,000 tested, 0.98% active; Q293 LMP1-TROYcd NF-kB luciferase reporter, 4 h;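 active = compounds whose plate-normalised and pattern-corrected inhibition of the luciferase reporter signal at the single screening dose is 50% or more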
TRPM1 prom inh = inhibitors of MITF-dependent TRPM1 promoter reporter, primary screen, cell-based, SK-MEL-5, single point, luciferase. SK-MEL-5 TRPM1 promoter luciferase, 24 h. 330,000 tested, 0.83% active. inhibition, % at 12.5 µM;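 active = mean inhibition across replicates of 60% or more, whatever share of single replicates reaches that level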
TWEAK-Fn14 inh = inhibitors of TWEAK-Fn14 signaling, primary screen, luciferase reporter cells, uHTS; TWEAK-stimulated Fn14 reporter cells, luciferase luminescence, 8 h; inhibition, % at 10 µM; 360,000 tested, 2% active; in the data active = inhibition above about 50%
MITF TRPM1 HTS = activators of MITF-driven TRPM1 promoter reporter, primary screen, cell-based, SK-MEL-5, luciferase, single point; activation, % at 12.5 µM; AID 588334, 2011; SK-MEL-5 TRPM1-promoter luciferase, 24 h; % of positive control, neutral wells = 0; 300,000 tested, 0.75% active;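 active = mean activation of at least 80% with every replicate also reaching 80%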;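 also: 0% = neutral control wells and 100% = parthenolide positive control wells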
The depositor's hits bear a star; ? = inconclusive; . = no result given. Only some compounds are listed: those with a hit (about 3% of all), similar ones and a draw of the others.

SMILES	LGR2 inh	EBV LMP1 NFkB	TROY NFkB inh	TRPM1 prom inh	TWEAK-Fn14 inh	MITF TRPM1 HTS
CCN=c1scc(-c2ccc(F)cc2)n1/N=C/c1ccccn1	-39	-20	-21	-84	24	91*
CCCC(=O)NCCCc1nc2ccccc2n1C	-8	92*	3	-6	1	-1
O=C1C=C(c2ccc3[nH]ccc3c2)C[C@@H](c2ccc(F)cc2)C1	-33	-23	-39	-26	-12	23
COCCNC(=O)C[C@H]1C=C[C@H](NS(=O)(=O)c2ccc(C)cc2)[C@@H](CO)O1	2	.	.	.	.	.
CCc1ccc(NC(=O)c2cnc(N3CCN(c4ccccn4)CC3)c3ccccc23)cc1	?	18	60*	43	101*	-40
O=c1[nH]nc(Sc2ncnc3sccc23)n1CCc1ccccc1	.	20	22	23	57*	.
N=c1oc2ccccc2cc1C(=O)Nc1ccc(F)cc1	9	-27	-81	8	62*	-12
COc1ccc2c3c([nH]c2c1)[C@@H](CO)N(Cc1cccc(F)c1)CC31CCN(C(C)=O)CC1	-11	.	.	.	.	.
CCC(=O)N1CC2(CN(Cc3ccncc3)C2)c2c(n(C)c3cc(OC)ccc23)[C@@H]1CO	-12	.	.	.	.	.
CC(=O)NC1=NC(=O)/C(=C/c2cn(C(C)=O)nc2-c2ccccc2)S1	.	14	43	-4	74*	-1
O=C(CCl)N(c1ccccc1)C1CCS(=O)(=O)C1 (stereo unspecified)	-14	12	5	?	53*	-63
Cc1ccc(/C=C/C(=O)c2ccc(O)cc2)cc1	-40	-7	-16	-71	16	73
O=C(/C=C/c1ccco1)NCC1(c2ccccc2)CCCC1	14	4	87*	-10	89*	13
c1ccc(CNc2nc(NCc3ccccc3)c3ccccc3n2)cc1	.	-37	78*	34	10	.
CC1CCc2c(sc(NC(=O)Cn3nc(C(=O)O)c4ccccc4c3=O)c2C#N)C1 (stereo unspecified)	-14	-2	-28	-17	-63	20
C[C@H](CO)N1C[C@H](C)[C@H](CN(C)S(C)(=O)=O)OCCCC[C@H](C)Oc2ccc(N(C)C)cc2C1=O	6	.	.	.	.	.
Cc1ccc(S(=O)(=O)N2[C@@H](c3ccc(C(C)(C)C)cc3)C(C(=O)O)=CC[C@H]2c2ccc(C(C)C)cc2)cc1	18	4	87*	9	94*	-8
OC[C@H]1[C@H](c2ccc(C#CC3(O)CCCC3)cc2)[C@@H]2CN(Cc3cccnc3)CCCCN12	13	.	.	.	.	.
CCOC(=O)N1CCN(c2cc(N3CCOCC3)c(F)cc2[N+](=O)[O-])CC1	-3	7	6	12	51*	-19
O=S(=O)(c1ccc(F)cc1)N1CC[C@@H]2[C@@H](CO)Nc3ccc(Br)cc3[C@@H]21	-10	.	.	.	.	.
O=c1c2ccccc2oc2cc(C#CC3(O)CCCCC3)ccc12	.	11	87*	49	101*	-46
COCC(=O)Nc1ccc2c(c1)C(=O)N(C)C[C@@H](OC)[C@@H](C)CN(Cc1ccccc1OC)[C@@H](C)CO2	16	.	.	.	.	.
COc1ccc2sc(NC(=O)c3ccco3)nc2c1	75*	27	42	0	70*	-1
O=C(Nc1ccc(F)cc1F)c1cc2nc3c(c(C(F)(F)F)n2n1)CCCC3	-28	-15	68*	-21	73*	27
COCCNC(=O)c1cc(-c2cccc(OC)c2)on1	.	-12	-10	-83	8	?
SMILES	LGR2 inh	EBV LMP1 NFkB	TROY NFkB inh	TRPM1 prom inh	TWEAK-Fn14 inh	MITF TRPM1 HTS
c1ccc(OCCCCn2cnc3ccccc32)cc1	.	9	.	-9	74*	9
O=C(c1cc(C(=O)N2CCCC2)cc([N+](=O)[O-])c1)N1CCCC1	0	-6	20	3	12	-2
Cc1sc2nc(SCC(=O)Nc3cccc(C(=O)O)c3)[nH]c(=O)c2c1C	-1	-6	2	4	-6	-1
C[C@@H]1CN([C@H](C)CO)C(=O)c2cc(NS(=O)(=O)c3cn(C)cn3)ccc2O[C@H]1CN(C)Cc1ccc2c(c1)OCO2	-7	.	.	.	.	.
O=C(c1cnn2c(C(F)(F)F)cc(-c3ccccc3)nc12)N1CCCCC1c1cccnc1 (stereo unspecified)	18	1	5	22	15	-18
CS(=O)(=O)N1CCCC(C(=O)NCCc2ccccc2)C1 (stereo unspecified)	.	1	35	0	69*	8
COC(=O)c1ccc(CNC(=O)c2sccc2-c2ccccc2)cc1	-5	4	17	79*	-2	-78
Cc1ccc(S(=O)(=O)Nc2ccc(O)c(Sc3ncn[nH]3)c2)cc1	9	0	9	4	8	0
O=C1CC(=O)N(Cc2ccco2)C(=S)N1	.	0	5	8	51*	-5
N/C(=N\OC(=O)c1ccc(=O)n(Cc2ccccc2)c1)c1ccccn1	-3	-4	-16	-8	-14	9
CC(C)NC(=O)c1cc2ccccc2o1	.	-9	4	3	3	.
O=C(CSc1nc2ccc(NC(=O)c3ccccc3C(=O)O)cc2s1)Nc1ccc(F)c([N+](=O)[O-])c1	8	7	-26	-3	-17	-2
O=C(Cn1ncc(Cl)c(Cl)c1=O)N1CCOCC1	100*	6	-2	98*	81*	-97
COc1cc(C(=O)Nc2nc(-c3cccs3)cs2)cc(OC)c1OC	59*	14	45	1	56*	0
O=C(Nc1ccc(F)cc1F)c1ccc2c(=O)n3c(nc2c1)CCC3	-41	-1	14	-46	6	46
COc1ccc2c3c([nH]c2c1)[C@@H](CO)N(C(=O)c1cccnc1)CC31CN(C(=O)c2cccnc2)C1	-8	.	.	.	.	.
CCC(=O)c1ccc(N2CCN(C(=O)COc3ccc(F)cc3)CC2)c(F)c1	.	3	.	0	81*	0
COC(=O)N1C(=O)[C@](c2ccccc2)(C2CCCCC2)N1C(=O)OC	.	0	17	21	51*	-19
CCC(=O)N1CC(=O)N2[C@H](CO)[C@H](c3ccc(C#CCc4ccccc4)cc3)[C@@H]2C1	-20	.	.	.	.	.
